From PubChem BioAssay (NCI)
Compounds without any hit were thinned out: in the full panel of roughly 83,000, 20% have a hit.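 Percent growth is the endpoint: 0 to 100 indicates growth inhibition (40 means 60% inhibition), 0 means no net growth, and negative values indicate cell death.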 The source made the active and inactive calls. How the source made its calls: active means growth percent below 10; inactive means the rest.

What follows are compounds tested on HOP-92 NSCLC (assay: NCI-60 one-dose screen, 48 h (100 = growth as untreated, 0 = no growth, -100 = all killed)). Settings: 10 µM unless noted.
For `COc1cc(-c2nc3sccn3c2-c2ccnc(NCCNS(=O)(=O)c3ccc(Cl)cc3)n2)ccc1F`, the growth was 78.8% (inactive). With `CCCn1cnc2c(c1=N)C(c1ccc(F)cc1)c1sc3c(F)cccc3c1O2` (stereo not given) the growth was 67.5% (inactive). For `C#CCNC(=O)[C@]1(C)CCC[C@@]2(C)[C@H]1CC=C1C=C(C(C)C)CC[C@@H]12`, the growth was 109% (inactive). `N[C@H]1CCC[C@@H]1NCCCCN1C(=O)c2cccc3cc([N+](=O)[O-])cc(c23)C1=O` was tested, and the growth was 30.1% (inactive). With `CC1C=CC(OC(=O)C(C)(O)CCC(O)(C(=O)OC2CC(O)C(C(C)C)CC2(C)O)C(C)C)(C(C)C)CC1` (stereo not given) the growth was -67.1% [4.63 µM] (active). `C=CC(=O)Nc1ccc(Nc2nccc(-c3ccc(N4CCCC4)c(C#N)c3)n2)cc1` was tested, and the growth was 60.9% (inactive). In the case of `CC(=O)OC(c1ccccc1)C1CCOC1=O` (stereo not given), the growth is reported as 93.2% (inactive). For `COC(=O)CCC/C=C\C[C@H]1C=CC(=O)/C1=C/C[C@@H](O)C/C=C\CC(F)(F)F`, the growth was -18.8% (active). `N#CC1=C(N)Oc2ccc3ccccc3c2C1c1ccc([N+](=O)[O-])cc1` (stereo not given) was tested, and the growth was 121% (inactive). With `COc1cc(-c2nc3c(ncc4ccc(=O)n(-c5ccccc5)c43)s2)cc(OC)c1OC` the growth was 19.1% (inactive). `Cc1ccc(-c2csc(N(C(=O)N3CCN(c4cc5c(cc4F)c(=O)c(C(=O)O)cn5C4CC4)CC3)c3ccccc3)n2)cc1` was tested, and the growth was -18% (active). For `O=c1cc(-c2ccccc2)[nH]c2ncc(-c3ccc(F)cc3)n12`, the growth was 54.9% (inactive). `COc1cc(-c2nc3cc(Cl)c(Cl)cc3[nH]2)ccc1OCC(=O)N=Nc1c(O)[nH]c2ccc(Cl)cc12` was tested, and the growth was -19.7% (active). In the case of `NC(=O)c1c(NC(=O)c2cccs2)sc2c1CCC(=O)C2`, the growth is reported as 36.7% (inactive). In the case of `O=C(Oc1ccc(CCl)cc1)c1ccccc1`, the growth is reported as -89.7% (active). For `O=C(Cc1ccc(/C=C/C(=O)c2ncc[nH]2)cc1)Nc1cc(C(F)(F)F)cc(C(F)(F)F)c1`, the growth was 116% (inactive). With `Nc1ncnc2c1N=C(c1ccc3c(c1)OCO3)CC(c1cccc(Nc3ccnc4cc(C(F)(F)F)ccc34)c1)N2` (stereo not given) the growth was 53.8% (inactive). With `COc1cccc(/C=N/NC(=O)c2ccccc2N2CCCC2)c1O` the growth was 47.6% (inactive). `CCNc1ccc(-c2nc3ccccc3n3cccc23)cc1` was tested, and the growth was 63.7% (inactive). In the case of `CN(C)CCCNC(=O)c1cncnc1Nc1ccc(OCc2cccc(F)c2)c(Cl)c1`, the growth is reported as 24.6% (inactive). For `O=C(NC1CC(F)C1)c1cc2cccnc2n1-c1ccc(Cl)c(Cl)c1` (stereo not given), the growth was 83% (inactive). For `CN1CCN(c2ccc3nc4c(nc3c2C(F)(F)F)C(=O)c2ncccc2C4=O)CC1`, the growth was 27.5% (inactive). `Cc1ccc(N2C(=O)CCC2=O)cc1` was tested, and the growth was 96.3% (inactive). `CCN1C(=O)N(CC)C2C1NN=c1s/c(=C3\C(=O)N(CCC(C)C)c4ccccc43)c(=O)n12` (stereo not given) was tested, and the growth was 40.4% (inactive). With `CN(Cc1cnc2nc(N)nc(N)c2n1)c1ccc(C(=O)NC(CCC(=O)O)C(=O)O)cc1Br` (stereo not given) the growth was 59.6% (inactive).
